# From ChEMBL document CHEMBL1961873, “Compounds: GSK PKIS; Assays: Nanosyn kinase panel” (2012)
# How the values were obtained:
# [1] = target: Death-associated protein kinase 1 (Homo sapiens) (UniProt P53355); settings: at 1 µM;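 further: each value is a mean inhibition figure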
# [2] = target: T1, Serine/threonine-protein kinase DCLK2 (Homo sapiens) (UniProt Q8N568); settings: at 0.1 µM
# T1 sequence (whole entry): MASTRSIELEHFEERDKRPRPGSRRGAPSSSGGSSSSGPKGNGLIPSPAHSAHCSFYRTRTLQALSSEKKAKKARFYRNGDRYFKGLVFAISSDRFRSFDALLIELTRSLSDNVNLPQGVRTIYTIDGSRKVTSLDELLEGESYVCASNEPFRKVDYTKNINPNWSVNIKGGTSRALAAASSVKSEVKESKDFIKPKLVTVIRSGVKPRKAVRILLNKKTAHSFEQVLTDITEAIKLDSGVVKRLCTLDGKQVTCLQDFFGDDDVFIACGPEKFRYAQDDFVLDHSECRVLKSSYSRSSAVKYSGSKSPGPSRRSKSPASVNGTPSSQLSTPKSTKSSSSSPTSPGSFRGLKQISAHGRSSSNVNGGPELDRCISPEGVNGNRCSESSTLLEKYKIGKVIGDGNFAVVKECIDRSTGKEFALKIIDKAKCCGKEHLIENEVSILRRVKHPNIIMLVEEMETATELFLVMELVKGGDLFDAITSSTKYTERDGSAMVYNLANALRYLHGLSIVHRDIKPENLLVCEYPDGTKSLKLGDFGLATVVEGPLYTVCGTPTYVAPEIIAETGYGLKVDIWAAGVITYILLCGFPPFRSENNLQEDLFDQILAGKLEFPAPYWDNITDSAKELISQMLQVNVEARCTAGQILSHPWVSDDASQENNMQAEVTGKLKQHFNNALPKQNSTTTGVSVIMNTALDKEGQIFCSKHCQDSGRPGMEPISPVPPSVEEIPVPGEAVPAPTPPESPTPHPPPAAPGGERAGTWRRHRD
# [3] = target: T1, Serine/threonine-protein kinase DCLK2 (Homo sapiens); settings: at 1 µM
# [4] = target: MAP kinase-activated protein kinase 2 (Homo sapiens) (UniProt P49137); settings: at 0.1 µM
# MAP kinase-activated protein kinase 2 (Homo sapiens), sequence (P49137 whole entry, looked up): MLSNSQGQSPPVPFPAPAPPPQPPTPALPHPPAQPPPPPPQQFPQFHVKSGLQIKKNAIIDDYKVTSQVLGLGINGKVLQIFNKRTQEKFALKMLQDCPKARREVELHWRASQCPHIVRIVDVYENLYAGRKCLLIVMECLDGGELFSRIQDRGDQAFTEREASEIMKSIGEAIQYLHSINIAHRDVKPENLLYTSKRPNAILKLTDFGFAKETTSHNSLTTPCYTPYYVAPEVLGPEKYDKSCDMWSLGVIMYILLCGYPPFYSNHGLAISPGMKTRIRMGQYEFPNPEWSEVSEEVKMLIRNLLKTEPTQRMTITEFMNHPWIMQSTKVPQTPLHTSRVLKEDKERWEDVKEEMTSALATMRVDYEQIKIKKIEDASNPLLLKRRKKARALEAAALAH
# [5] = target: MAP kinase-activated protein kinase 2 (Homo sapiens) (UniProt P49137); settings: at 1 µM
# [6] = target: MAP kinase-activated protein kinase 3 (Homo sapiens) (UniProt Q16644); settings: at 0.1 µM
# MAP kinase-activated protein kinase 3 (Homo sapiens), sequence (Q16644 whole entry, looked up): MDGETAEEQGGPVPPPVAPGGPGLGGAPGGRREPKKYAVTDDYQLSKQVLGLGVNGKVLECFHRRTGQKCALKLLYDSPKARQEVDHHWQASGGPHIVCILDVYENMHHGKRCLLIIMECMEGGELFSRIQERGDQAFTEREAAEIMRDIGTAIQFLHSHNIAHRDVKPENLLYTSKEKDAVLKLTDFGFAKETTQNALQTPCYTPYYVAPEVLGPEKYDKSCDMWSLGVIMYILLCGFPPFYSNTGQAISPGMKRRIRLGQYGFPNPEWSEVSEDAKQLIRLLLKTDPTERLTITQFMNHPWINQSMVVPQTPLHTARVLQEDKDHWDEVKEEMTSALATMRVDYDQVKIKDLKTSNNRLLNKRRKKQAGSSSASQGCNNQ
# [7] = target: MAP kinase-activated protein kinase 3 (Homo sapiens) (UniProt Q16644); settings: at 1 µM
# [8] = target: Serine/threonine-protein kinase MARK1 (Homo sapiens) (UniProt Q9P0L2); settings: at 0.1 µM
# Serine/threonine-protein kinase MARK1 (Homo sapiens), sequence (Q9P0L2 whole entry, looked up): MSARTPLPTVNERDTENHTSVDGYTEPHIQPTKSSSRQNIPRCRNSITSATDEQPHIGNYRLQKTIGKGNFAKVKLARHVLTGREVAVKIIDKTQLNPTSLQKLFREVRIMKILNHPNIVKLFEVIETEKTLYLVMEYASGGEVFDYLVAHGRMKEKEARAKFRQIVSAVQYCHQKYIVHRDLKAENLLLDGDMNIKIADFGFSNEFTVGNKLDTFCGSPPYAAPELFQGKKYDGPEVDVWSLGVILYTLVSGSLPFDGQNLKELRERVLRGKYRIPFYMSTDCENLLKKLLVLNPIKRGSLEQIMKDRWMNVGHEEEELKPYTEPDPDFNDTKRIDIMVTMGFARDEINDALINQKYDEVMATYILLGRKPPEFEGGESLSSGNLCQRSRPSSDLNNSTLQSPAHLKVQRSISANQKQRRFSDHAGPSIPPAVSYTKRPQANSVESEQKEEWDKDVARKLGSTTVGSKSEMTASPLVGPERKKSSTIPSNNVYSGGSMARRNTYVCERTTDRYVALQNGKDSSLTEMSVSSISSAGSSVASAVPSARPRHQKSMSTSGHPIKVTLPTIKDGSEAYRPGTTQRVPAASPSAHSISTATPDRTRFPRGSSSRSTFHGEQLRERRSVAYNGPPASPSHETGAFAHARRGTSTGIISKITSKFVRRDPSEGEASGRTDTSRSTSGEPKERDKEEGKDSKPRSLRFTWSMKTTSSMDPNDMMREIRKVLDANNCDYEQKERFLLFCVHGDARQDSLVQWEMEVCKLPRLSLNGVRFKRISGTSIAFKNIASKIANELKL
# [9] = target: Serine/threonine-protein kinase MARK1 (Homo sapiens) (UniProt Q9P0L2); settings: at 1 µM
# [10] = target: MAP/microtubule affinity-regulating kinase 3 (Homo sapiens) (UniProt P27448); settings: at 0.1 µM;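 further: mean percent inhibition of MARK3 kinase activity, measured within the GSK PKIS screening panel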
# MAP/microtubule affinity-regulating kinase 3 (Homo sapiens), sequence (P27448 whole entry, looked up): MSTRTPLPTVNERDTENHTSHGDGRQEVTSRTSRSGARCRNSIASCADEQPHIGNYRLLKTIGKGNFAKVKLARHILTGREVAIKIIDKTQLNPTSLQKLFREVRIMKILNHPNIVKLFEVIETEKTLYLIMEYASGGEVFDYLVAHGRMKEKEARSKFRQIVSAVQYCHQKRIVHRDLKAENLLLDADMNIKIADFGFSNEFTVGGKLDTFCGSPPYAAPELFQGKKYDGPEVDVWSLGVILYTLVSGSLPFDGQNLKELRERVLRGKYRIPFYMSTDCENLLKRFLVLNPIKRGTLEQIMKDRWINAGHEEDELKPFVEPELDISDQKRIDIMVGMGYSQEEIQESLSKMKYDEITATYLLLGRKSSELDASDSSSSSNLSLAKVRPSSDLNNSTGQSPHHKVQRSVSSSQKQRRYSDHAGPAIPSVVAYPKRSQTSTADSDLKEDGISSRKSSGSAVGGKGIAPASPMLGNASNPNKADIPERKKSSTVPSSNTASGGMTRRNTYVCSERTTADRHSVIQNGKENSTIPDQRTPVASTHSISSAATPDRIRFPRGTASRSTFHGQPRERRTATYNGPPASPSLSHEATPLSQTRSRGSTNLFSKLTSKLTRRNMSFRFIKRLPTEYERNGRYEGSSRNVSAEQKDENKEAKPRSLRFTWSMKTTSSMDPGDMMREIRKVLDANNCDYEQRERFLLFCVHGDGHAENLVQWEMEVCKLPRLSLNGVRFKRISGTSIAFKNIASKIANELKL
# Death-associated protein kinase 1 (Homo sapiens), sequence (P53355 whole entry, looked up): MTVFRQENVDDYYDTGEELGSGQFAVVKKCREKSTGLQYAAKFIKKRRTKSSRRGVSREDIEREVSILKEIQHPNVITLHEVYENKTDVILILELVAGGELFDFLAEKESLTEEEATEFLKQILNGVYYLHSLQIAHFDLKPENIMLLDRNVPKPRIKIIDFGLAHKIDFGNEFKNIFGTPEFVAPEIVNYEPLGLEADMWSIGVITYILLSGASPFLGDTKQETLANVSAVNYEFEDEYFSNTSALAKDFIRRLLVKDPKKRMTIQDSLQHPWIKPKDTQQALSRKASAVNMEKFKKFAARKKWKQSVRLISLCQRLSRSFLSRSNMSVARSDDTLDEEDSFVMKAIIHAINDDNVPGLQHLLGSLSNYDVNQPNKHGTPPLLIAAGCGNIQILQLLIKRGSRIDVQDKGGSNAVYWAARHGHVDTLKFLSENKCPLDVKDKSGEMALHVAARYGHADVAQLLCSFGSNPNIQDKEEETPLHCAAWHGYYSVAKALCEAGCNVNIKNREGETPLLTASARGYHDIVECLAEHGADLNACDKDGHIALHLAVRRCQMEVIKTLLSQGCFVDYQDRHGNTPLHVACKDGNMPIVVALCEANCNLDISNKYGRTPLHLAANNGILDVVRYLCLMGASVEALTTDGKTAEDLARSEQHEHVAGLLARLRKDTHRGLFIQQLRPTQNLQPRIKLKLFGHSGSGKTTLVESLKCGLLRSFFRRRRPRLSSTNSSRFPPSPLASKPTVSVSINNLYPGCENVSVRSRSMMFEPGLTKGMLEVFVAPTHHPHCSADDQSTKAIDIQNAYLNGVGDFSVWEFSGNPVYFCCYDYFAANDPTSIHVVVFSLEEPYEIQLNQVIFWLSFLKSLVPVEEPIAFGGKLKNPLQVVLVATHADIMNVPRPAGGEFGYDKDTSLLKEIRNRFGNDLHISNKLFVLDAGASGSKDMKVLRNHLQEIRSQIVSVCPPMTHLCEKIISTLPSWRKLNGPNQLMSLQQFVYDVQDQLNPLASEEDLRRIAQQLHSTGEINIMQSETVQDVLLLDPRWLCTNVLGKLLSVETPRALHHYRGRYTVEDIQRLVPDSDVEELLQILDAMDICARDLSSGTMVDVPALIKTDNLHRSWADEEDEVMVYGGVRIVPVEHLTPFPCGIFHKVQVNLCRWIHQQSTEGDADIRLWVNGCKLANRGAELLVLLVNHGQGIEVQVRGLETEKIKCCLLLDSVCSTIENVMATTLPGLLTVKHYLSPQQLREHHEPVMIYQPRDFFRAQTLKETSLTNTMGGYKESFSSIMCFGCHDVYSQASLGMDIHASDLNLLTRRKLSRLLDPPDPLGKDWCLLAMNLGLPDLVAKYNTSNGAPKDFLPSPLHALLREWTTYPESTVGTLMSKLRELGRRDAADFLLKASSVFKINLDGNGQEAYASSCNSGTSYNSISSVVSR
SMILES,inhibition [1],inhibition [2],inhibition [3],inhibition [4],inhibition [5],inhibition [6],inhibition [7],inhibition [8],inhibition [9],inhibition [10]
CC(C)COC(=O)c1ccc2c(c1)/C(=C/Nc1ccc(S(N)(=O)=O)cc1)C(=O)N2,3.08%,-2.21%,10.2%,-0.97%,-1.28%,-2.74%,-2.61%,42.7%,87.1%,33.3%
CNC(=O)c1cccc(C#Cc2cncnc2Nc2ccc(OCc3cccc(F)c3)c(Cl)c2)c1,-1.89%,-9.58%,-6.14%,1.01%,0.58%,1.88%,1.66%,-0.72%,1.6%,1.07%
O=S(=O)(CCNCc1ccc(-c2ccc3ncnc(Nc4ccc(OCc5cccc(F)c5)c(Cl)c4)c3c2)o1)c1ccccc1,6.96%,1.44%,2.85%,2.31%,2.57%,7.71%,7.76%,3.69%,5.01%,3.94%
N#Cc1c(NC(=O)CN2CCOCC2)sc2c1CCCC2,5.97%,2.25%,1.22%,2.32%,2%,3.68%,5.44%,4.32%,6.04%,4.14%
COc1cc2c(cc1Nc1nc(Nc3ccsc3C(N)=O)c3cc[nH]c3n1)N(C(=O)CN(C)C)CCC2(C)C,5.25%,1.46%,5.94%,-0.48%,-0.86%,-0.72%,-0.02%,6.98%,11.9%,5.88%
CCCN(CCS(C)(=O)=O)Cc1ccc(-c2ccc3ncnc(Nc4ccc(OCc5cccc(F)c5)c(Cl)c4)c3c2)o1,8.65%,0.95%,0.44%,3.34%,3.18%,7.91%,7.63%,0.08%,0.29%,-1.25%
CCCN1CCC(c2ccc(Nc3nc(Nc4cc(F)ccc4C(N)=O)c4cc[nH]c4n3)c(OC)c2)CC1,50%,1.99%,8.21%,1.84%,3.23%,5.33%,11.9%,9.11%,50.1%,12.2%
CCn1c(-c2nonc2N)nc2ccccc21,7.32%,-0.38%,-3.76%,0.79%,1.12%,3.15%,1.52%,2.03%,3.52%,3.42%
COc1ccc2c(-c3ccnc(Nc4cccc(OC(F)(F)F)c4)n3)cnn2n1,5.37%,0.72%,0.97%,2.32%,2.88%,4.5%,5.2%,2.92%,6.68%,0.91%
CCn1c(-c2nonc2N)nc2c(C#CC(C)(C)O)nc(OC[C@H](N)c3ccccc3)cc21,4.82%,-2.25%,1.52%,0.63%,2.99%,1.45%,2.95%,2.28%,27.3%,4.68%
CC(=O)NCc1cccc(C#Cc2cncnc2Nc2ccc(OCc3cccc(F)c3)c(Cl)c2)c1,-8.59%,1.43%,6.49%,-2.58%,-3.05%,-4.92%,-5.42%,1.88%,2.89%,1.71%
COC(=O)Nc1nc2ccc(Oc3ccc(NC(=O)Nc4cccc(Cl)c4)cc3)cc2[nH]1,-0.2%,-0.66%,0.75%,-0.07%,-0.56%,3.71%,4.53%,0.33%,2.88%,0.27%
Fc1ccc(-c2nn3ncccc3c2-c2ccnc(Nc3ccc4c(c3)OCCO4)n2)cc1,2.12%,1.43%,-0.42%,1.56%,1.39%,34.4%,37.8%,1.97%,3.47%,4.24%
COc1cccc(-c2c[nH]c3c(N/N=C/c4ccncc4)ncnc23)c1,11.2%,1.17%,8.13%,2.94%,3.56%,9.72%,11.1%,2.74%,8.15%,6.06%
COc1cccc(-n2ncc3c(N/N=C/c4ccc(F)cc4)ncnc32)c1,5.45%,1.07%,0.2%,1.96%,2.72%,3.14%,3.2%,3.33%,5.14%,4.91%
O=C(O[C@H]1CN[C@H](C#Cc2cc3ncnc(Nc4ccc(Cc5ccccc5)cc4)c3s2)C1)N1CCOCC1,2.13%,-0.4%,2.31%,0.76%,-0.1%,3.66%,3.19%,1.63%,2.56%,2.46%
CN(C)CCOc1ccc(-c2nc(-c3ccncc3)c(-c3ccc4c(c3)CC/C4=N\O)[nH]2)cc1,5.09%,0.7%,1.55%,1.68%,2.27%,2.57%,4.19%,2.54%,3.97%,2.63%

SMILES,inhibition [1],inhibition [2],inhibition [3],inhibition [4],inhibition [5],inhibition [6],inhibition [7],inhibition [8],inhibition [9],inhibition [10]
Cc1cccc2c1NC(=O)/C2=N\Nc1ccc(S(N)(=O)=O)cc1,4.75%,0.74%,2.14%,1.37%,1.1%,2.44%,2.04%,1.81%,3.2%,2.64%
CNC(=O)c1cc(-c2ccc(F)cc2)cc(-c2ccc(S(=O)(=O)N3CCCC3)cc2)c1N,9.63%,-1.53%,-0.01%,4.47%,5.35%,7.55%,9.54%,2.14%,3.58%,1.73%
CCNC(=O)O[C@H]1CN[C@H](C#Cc2cc3ncnc(Nc4ccc(OCc5cccc(F)c5)c(Cl)c4)c3s2)C1,3.45%,1.18%,2.85%,1.55%,1.53%,2.87%,2.32%,1.89%,2.65%,2.76%
COc1ccc(-c2cc3c(N)ncnc3o2)cc1,-3.05%,-1.82%,0.37%,-1.21%,-0.76%,-1.27%,-1.91%,0.03%,2.81%,-1.55%
COc1cc(N2CCN(C(C)C)CC2)ccc1Nc1nc(Nc2ccc(F)cc2C(N)=O)c2cc[nH]c2n1,46%,-0.62%,8.47%,0.94%,5.03%,3.04%,7.11%,7.7%,47.7%,12.3%
CS(=O)(=O)CCNCc1coc(-c2ccc3ncnc(Nc4ccc(OCc5ccccc5)cc4)c3c2)c1,1.73%,-0.36%,0.64%,1.33%,1.98%,2.6%,1.32%,2.05%,1.62%,1.54%
NC(=O)c1sc(-n2cnc3ccc(C(F)(F)F)cc32)cc1OCc1ccccc1Br,-0.59%,0.84%,-0.41%,1.86%,0.94%,4.27%,4.34%,2.69%,4.02%,0.94%
N#Cc1c(NC(=O)c2ccc(F)cc2)sc2c1CCCC2,0.36%,0%,5.74%,0.34%,-0.56%,0.8%,0.7%,1.17%,0.93%,-0.62%
COC(=O)c1sc(-n2cnc3cc(OC)c(OC)cc32)cc1OCc1ccccc1C(F)(F)F,1.94%,2.16%,0.62%,1.81%,1.73%,4.86%,5.46%,2.71%,6.82%,2.38%
Fc1cccc(COc2ccc(Nc3ncnc4sc(-c5ccco5)cc34)cc2Cl)c1,11.1%,-1.11%,4.98%,5.73%,4.4%,9.64%,11%,2.72%,5.69%,3.1%
c1ccc(-c2nc3n(c2-c2ccc4c(c2)OCO4)CCC3)nc1,1.91%,0.33%,2.8%,1.38%,1.27%,3.55%,3.33%,1.87%,4.07%,2.01%
COC(=O)Nc1nc2ccc(S(=O)(=O)c3ccc(NC(=O)Nc4cc(C(F)(F)F)ccc4F)cc3)cc2[nH]1,5.43%,-0.62%,-0.64%,0.59%,1.63%,1.8%,3.35%,2.26%,2.1%,3.97%
CCOc1ccc2c(-c3ccnc(Nc4cccc(C(F)(F)F)c4)n3)cnn2n1,1.54%,1.21%,3.6%,0.79%,-0.24%,2.73%,1.86%,2.43%,3.98%,1.6%
COc1ccc(-c2nn3ncccc3c2-c2ccnc(Nc3ccc4c(c3)OCCO4)n2)cc1,2.06%,-1.54%,-0.74%,0.19%,0.03%,30.9%,37%,0.34%,2.66%,3%
COc1ccc(-c2cc(-c3c[nH]nc3-c3ccccn3)ccn2)cc1,6.22%,2.08%,0.82%,2.82%,2.73%,6.42%,14%,5.2%,7.25%,5.15%
[O-][S+]1CCN(Cc2ccc(-c3ccc4ncnc(Nc5ccc(OCc6cccc(F)c6)c(Cl)c5)c4c3)o2)CC1,6.25%,0.51%,2.24%,1.68%,1.59%,7.01%,7.37%,4.1%,3.65%,3.31%
O=C(Nc1n[nH]c2cc(-c3ccc(F)cc3)ccc12)C1CC1,9.97%,1.56%,0.81%,4.23%,4.01%,9.47%,8.99%,3.81%,5.7%,2.03%
